From PubChem BioAssay (NCI) come the findings set out here.

Compounds without any hit were thinned out: in the full panel of roughly 83,000, 20% have a hit.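 Treatment: one concentration, 48 hours, 96-well format. Scoring: percent growth, with anything below 10 considered active.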 Values without a mark were called inactive. Calls of active or inactive are those of the source.

In the assay the test system is COLO 205 colon. The assay can be described thus: NCI-60 one-dose screen, 48 h (100 = growth as untreated, 0 = no growth, -100 = all killed). As to conditions: 10 µM unless noted.
Turning to `COc1cc2[nH]c(C(=O)c3cc(OC)c(OC)c(OC)c3)c(N)c2cc1C#CC1CC1`, the growth was 8.48% (active).
`COc1cc2c(cc1OC)C(=O)/C(=C/c1cc(-c3ccc4c(c3)OCO4)n[nH]1)C2`: the growth was 7.58% (active).
The same measure for `NS(=O)(=O)c1ccc(CCNC(=O)/C=C/c2ccc(Cl)cc2)cc1`: 110%; for `C/C(=N/NC(N)=S)C(=O)O`: 119%; for `Cc1ccc(-c2ccc(Nc3ccccc3)nn2)cc1S(N)(=O)=O`: 96%.
With `CCC(c1ccc(OC)cc1)C(CC)c1ccc(O)c(CN2CCCCC2)c1` (stereo not drawn), the growth is -12.9% (active).
The same measure for `COc1cc(-c2cc(-c3nc4ccc(F)cc4[nH]3)[nH]n2)cc(OC)c1OC`: 20.9%.
Take `COc1cccc(NC(=O)c2sc3nc4c(cc3c2N)C(=O)CCC4)c1`: the growth was 0.646% (active).
As for `NC1(N)C=CC2=C(C=C1)C1(N)C3=C(C=CC(N)(N)C=C3)N2C2(N)C3=C(C=CC(N)(N)C=C3)N1C1=C2C=CC(N)(N)C=C1`, the growth is 104%.
Turning to `COc1ccc(-c2nc3ccccn3c2-c2nc3ccc(Cl)cc3[nH]2)cc1`, the growth is 110%.
Turning to `O=c1c(CNc2ccc(S(=O)(=O)Nc3nccs3)cc2)coc2ccccc12`, the growth is 119%.
The same measure for `CN1CCN(c2nc(-c3cccc4ccccc34)nc3sc4c(c23)CCCCCC4)CC1`: 91.7%.
To `COc1ccc2nc(-c3cc(-c4cc(OC)c(OC)c(OC)c4)n[nH]3)[nH]c2c1` belongs -20% (active); to `COc1cccc(-c2nn(-c3ccccc3)cc2-c2ccnc(NCCNS(=O)(=O)c3ccc(Cl)cc3)c2)c1`, 4.94% (active); to `O=S(=O)(NCCNc1cc(-c2cn(-c3ccccc3)nc2-c2cccc(O)c2)ccn1)c1ccc(C(F)(F)F)cc1`, -21.4% (active).
To `Cc1cc(C)c(NC(=O)c2sc3nc4c(cc3c2N)CCCC4)c(C)c1` belongs 42.6%; to `C/C(=N\Nc1cc(C)c2ccccc2n1)c1ccccn1`, 3.41% (active).
In the case of `C=C1C(=O)O[C@H]2[C@H]1CC/C(Cn1cc(-c3ccc(OC)cc3)nn1)=C\CC[C@@]1(C)O[C@@H]21`, the growth is -86% (active).
The same measure for `COC(=O)[C@]12CC[C@@H](C)[C@H](C)[C@@H]1C1=CC[C@@H]3[C@@]4(C)C[C@@H](OC(C)=O)[C@H](OC(C)=O)[C@@](C)(COC(C)=O)[C@@H]4[C@H](O)C[C@@]3(C)[C@]1(C)CC2`: -76% (active); for `COc1cccc(-c2nn(-c3ccccc3)cc2-c2ccnc(NCCCNS(=O)(=O)c3ccc(Cl)cc3)c2)c1`: 15.1%.
In the case of `O=c1c(CNc2ccc(S(=O)(=O)Nc3ncccn3)cc2)coc2ccccc12`, the growth was 105%.
For the compound `COc1ccc(-c2cc(/C=C/C(=O)c3ccc(OC)c(OC)c3)[nH]n2)cc1`, the growth was 24.5%.
To `C#Cc1cc2c(N)c(C(=O)c3cc(OC)c(OC)c(OC)c3)[nH]c2cc1OC` belongs -16.3% (active); to `O=S(=O)(NCCNc1cc(-c2cn(-c3ccccc3)nc2-c2cccc(O)c2)ccn1)c1ccc(F)cc1`, -49.3% (active).
To `c1ccc2[nH]c(-c3cc(-c4ccc5c(c4)OCO5)n[nH]3)nc2c1` belongs 70.3%; to `COc1cccc(-c2nn(-c3ccccc3)cc2-c2ccnc(NCCCNS(=O)(=O)c3cccc(F)c3)c2)c1`, 11.9%.
For `COc1cc(-c2cc(-c3nc4cc(Cl)c(Cl)cc4[nH]3)[nH]n2)cc(OC)c1OC`, the growth was 46.8%.
In the case of `Oc1cc(/C=C/c2nc(N3CCOCC3)c3cc(Cl)c(Cl)cc3n2)cc(O)c1O`, the growth was 108%.
The same measure for `Cc1cc(Nc2ccc(F)cc2)nc(N2CCN(c3ccnc4cc(Cl)ccc34)CC2)n1`: -68% (active); for `COc1ccc(/C=C/C(=O)NCC(C)O)cc1` (stereo not drawn): 104%.
To `COc1ccc(-c2cc(/C=C/C(=O)c3ccc(N)cc3)[nH]n2)cc1` belongs 7.56% (active).
For the compound `CSc1ccc(N(C)c2nc(C)nc3c2CCC3)cc1`, the growth was -64.9% (active).
For the compound `OCCNc1nc(Nc2ccc(Cl)c(Cl)c2)nc2ccccc12`, the growth was -21.7% (active).
In the case of `COc1cc(-c2cc(-c3nc4ccccc4[nH]3)[nH]n2)cc(OC)c1OC`, the growth was 47.3%.
`O=C1CCN2C(=O)Nc3ccccc3C2C1` (stereo not drawn): the growth is 107%.
To `Cc1[c-]onc1C.Cc1[c-]onc1C.[Ag].[Ag].[NH-]S(=O)(=O)c1ccc(N=Nc2cc(N=Nc3ccc(S([NH-])(=O)=O)cc3)c3c(NC(=O)C(Cl)Cl)cccc3c2OC(=O)C(Cl)Cl)cc1` belongs -46.9% (active); to `Clc1ccc(Cn2cc(-c3nc4ccc(Br)nc4n3Cc3ccc(Cl)cc3)c3cccnc32)cc1`, 94.5%.
In the case of `COC(=O)[C@]12CC[C@@H](C)[C@H](C)[C@@H]1C1=CC[C@@H]3[C@@]4(C)C[C@@H](OC(C)=O)[C@H](O)[C@@](C)(COC(C)=O)[C@@H]4[C@H](O)C[C@@]3(C)[C@]1(C)CC2`, the growth is -81.3% (active).
